# Assay results taken from PubChem BioAssay (Tox21).
# Where “and” joins values, the source holds several entries; their conditions need not be identical. Equal values may be shown once. Inconclusive results are not listed. Where a call stands in place of a potency, no number is given. A structure can be active in one record and inactive in another. Calls of active or inactive are those of the source. Unless noted, calls come from the whole dose curve; as a rule, active = well fitted curve in the direction sought with a large enough effect in the repeat runs; inconclusive = weak or mixed curves; inactive = no such curve, though single readings can be large; an effect the other way counts as inactive or inconclusive.
# What was measured:
# [1] = qHTS assay to identify small molecule antagonists of the constitutive androstane receptor (CAR) signaling pathway - cell viability counter screen (AID 1224837); note: nearly all actives have a fitted effect of over 45% in size
# How it was run: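 HepG2 cells stably carrying hCAR and CYP2B6-2.2kb reporter, stimulated with 50 nM CITCO and compounds at 15 concentrations for 23 h at 37 C. Viability measured by CellTiter-Fluor fluorescence.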
# [2] = target: Nuclear receptor subfamily 1 group I member 3 (Homo sapiens) (UniProt Q14994); experiment: qHTS assay to identify small molecule antagonists of the constitutive androstane receptor (CAR) signaling pathway (AID 1224838); note: nearly all actives have a fitted effect of over 40% in size
# Chain of Nuclear receptor subfamily 1 group I member 3 (Homo sapiens) (Q14994 whole entry, looked up): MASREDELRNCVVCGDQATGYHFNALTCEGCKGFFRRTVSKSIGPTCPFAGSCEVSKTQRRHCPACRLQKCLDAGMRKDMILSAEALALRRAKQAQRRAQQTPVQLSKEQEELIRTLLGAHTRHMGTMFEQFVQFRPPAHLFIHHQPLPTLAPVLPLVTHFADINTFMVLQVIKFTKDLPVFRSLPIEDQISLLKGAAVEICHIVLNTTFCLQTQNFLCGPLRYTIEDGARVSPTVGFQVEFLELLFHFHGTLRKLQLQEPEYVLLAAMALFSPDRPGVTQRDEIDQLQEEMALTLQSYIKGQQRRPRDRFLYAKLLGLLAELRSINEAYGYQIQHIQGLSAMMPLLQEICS
# How it was run: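 HepG2 cells stably carrying hCAR and a CYP2B6-2.2kb luciferase reporter, seeded 4 hrs before compound (15 concentrations). Stimulated with 50 nM CITCO for 24 hr at 37 C. ONE-Glo luminescence read after 30 min at room temperature.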
# [3] = qHTS assay to identify small molecule antagonists of the estrogen related receptor signaling pathway with the pleiotropic PPARgamma coactivator (PGC) from Tox21 10K library - cell viability counter screen (AID 1224840; active = well fitted cell-killing curve with a large enough effect in the repeat runs, not every such curve was filed as active; note: nearly all actives have a fitted effect of over 40% in size)
# How it was run: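 PGC/ERR cells (2,000/well) plated 6 h, then compound-treated for 17.5 h at 37 C. Viability measured by CellTiter-Fluor fluorescence after 30 min at 37 C, multiplexed with the pathway assay.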
# [4] = qHTS assay to identify small molecule agonists of the estrogen related receptor signaling pathway with the pleiotropic PPARgamma coactivator (PGC) from Tox21 10K library (AID 1224842); note: nearly all actives have a fitted effect of over 15% in size
# How it was run: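 Luminescence from One-Glo (30 min, room temperature) measured after PGC/ERR cells had 18 h at 37 C with pinned compound (23 nL in DMSO). Cells had been seeded at 2,000 per well and pre-incubated 6 h.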
# [5] = target: Thyrotropin receptor (Homo sapiens) (UniProt P16473); experiment: qHTS assay to identify small molecule agonists of the thyroid stimulating hormone receptor (TSHR) signaling pathway (AID 1224843; calls by dose curve; note: nearly all actives have a fitted effect of over 45% in size)
# Chain of Thyrotropin receptor (Homo sapiens) (P16473 whole entry, looked up): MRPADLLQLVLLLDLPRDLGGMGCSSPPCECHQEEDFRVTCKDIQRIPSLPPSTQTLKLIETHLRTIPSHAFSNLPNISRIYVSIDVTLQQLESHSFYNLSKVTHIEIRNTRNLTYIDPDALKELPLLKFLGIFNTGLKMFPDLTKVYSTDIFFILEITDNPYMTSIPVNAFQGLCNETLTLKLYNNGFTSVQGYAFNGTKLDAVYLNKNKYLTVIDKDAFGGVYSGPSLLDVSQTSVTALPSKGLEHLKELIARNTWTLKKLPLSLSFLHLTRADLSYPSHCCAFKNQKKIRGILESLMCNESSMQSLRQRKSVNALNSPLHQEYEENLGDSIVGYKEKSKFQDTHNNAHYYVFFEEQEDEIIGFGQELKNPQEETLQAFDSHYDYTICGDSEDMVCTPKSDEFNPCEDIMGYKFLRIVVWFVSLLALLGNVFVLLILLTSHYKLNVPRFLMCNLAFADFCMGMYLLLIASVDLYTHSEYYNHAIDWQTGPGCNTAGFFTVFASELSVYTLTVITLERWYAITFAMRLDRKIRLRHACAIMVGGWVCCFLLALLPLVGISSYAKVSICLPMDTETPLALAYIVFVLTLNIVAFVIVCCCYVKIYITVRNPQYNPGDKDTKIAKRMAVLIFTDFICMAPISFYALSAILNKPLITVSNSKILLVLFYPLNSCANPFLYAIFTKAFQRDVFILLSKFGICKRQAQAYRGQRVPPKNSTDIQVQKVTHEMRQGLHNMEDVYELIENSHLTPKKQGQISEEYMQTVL
# How it was run: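 HEK293 cells stably bearing the thyrotropin receptor were plated at 800 cells/well and challenged with compound (30 min, RT). Accumulated cAMP was quantified via cAMP-d2 competing for cryptate-tagged antibody.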
# [6] = qHTS assay to identify small molecule agonists of the hypoxia (HIF-1) signaling pathway - cell viability counter screen (AID 1224844; calls by dose curve; note: nearly all actives have a fitted effect of over 50% in size)
# How it was run: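 HRE-bla ME-180 cells, 2,000/well in 0.5% dialyzed FBS medium, treated 17 h at 37C with compounds. Viability read in the same wells as the bla reporter, by CellTiter-Glo luminescence after 30 min at room temperature.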
# [7] = qHTS assay to identify small molecule agonists of H2AX (AID 1224845; active = well fitted activation curve with a large enough effect in the signal ratio in the repeat runs, not every such curve was filed as active; the % refers to the signal ratio; note: potency is the fitted concentration of half-maximal effect)
# How it was run: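 Phospho-H2AX Ser139 measured by HTRF (ex 320 nm; em 665 and 620 nm) after 24 hr antibody incubation. Compounds, 15 concentrations, 0.76% DMSO, were applied to CHO-K1 cells for 3hr at 37C before lysis.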
# [8] = qHTS assay to identify small molecule agonists of H2AX - cell viability counter screen (AID 1224847; calls by dose curve;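 note: wild-type CHO-K1 cells; top concentration of the series differs between compounds; nearly all actives have a fitted effect of over 30% in size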)
# How it was run: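 After overnight plating of 1000 CHO-K1 cells per well, a 15-concentration compound series was applied for 3 hr at 37C. Luminescence from CellTiter-Glo, read following 30 min at room temperature, reflected cell viability.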
# [9] = qHTS assay to identify small molecule antagonists of the estrogen related receptor (ERR) signaling pathway from Tox21 library (AID 1224848); note: nearly all actives have a fitted effect of over 50% in size
# How it was run: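 Reading was by luminescence 30 min after ONE-Glo addition. Before that, ERR cells at 2,000 per well had rested 6 h at 37 C/5% CO2 and then received pin-tooled compounds in DMSO for 18 h at 37 C.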
# [10] = qHTS assay to identify small molecule agonists of the estrogen related receptor (ERR) signaling pathway from Tox21 library (AID 1224849; calls by dose curve; note: nearly all actives have a fitted effect of over 15% in size); conditions: ERR reporter cell line, ONE-Glo luciferase, 18 h
# How it was run: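 ERR reporter cells (NTP line) pre-incubated 6 hours at 37 C, then exposed to compounds for 18 hours at 37 C. ONE-Glo luciferase luminescence was read after 30 minutes at room temperature.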
# [11] = qHTS RealTime-Glo MT Cell Viability Assay in HepG2 cells - 24 hour (AID 1224867); note: nearly all actives have a fitted effect of over 50% in size; note: potency is the fitted concentration of half-maximal effect
# How it was run: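 Luminescence read-out: viable HepG2 cells reduce a prosubstrate to a NanoLuc substrate, giving a signal proportional to live cell number. Reads taken at 0, 8, 16, 24, 32 and 40 h of compound exposure at 37 C.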
# [12] = qHTS RealTime-Glo MT Cell Viability Assay in HEK293 cells - 32 hour (AID 1224868); note: top concentration of the series differs between compounds; nearly all actives have a fitted effect of over 50% in size
# How it was run: (§1)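 Nonlytic real-time viability readout: viable cells convert prosubstrate to NanoLuc substrate, giving luminescence proportional to live cell number. HEK293, 600 cells/well, compound added after 5 h, continuous culture at 37 C.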
# [13] = A CellTox Green Cytotoxicity Assay to monitor cytotoxicity in HEK293 cells - 0 hour (AID 1224869); note: nearly all actives have a fitted effect of over 50% in size
# How it was run: (§2)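 HEK293 cells, 600/well, were preincubated 5 hours and then exposed to compounds at 37 C for up to 40 hours. A cell-impermeant cyanine dye staining dead-cell DNA was read by fluorescence at 0, 8, 16, 24, 32 and 40 h time points.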
# [14] = qHTS RealTime-Glo MT Cell Viability Assay in HepG2 cells - 40 hour (AID 1224870); note: nearly all actives have a fitted effect of over 50% in size; note: potency is the fitted concentration of half-maximal effect
# How it was run: (§3)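 Real-time viability: cells seeded at 600 per well together with NanoLuc and cell-permeant prosubstrate, compounds added after 5 h incubation. Luminescence tracked at 0, 8, 16, 24, 32 and 40 h of exposure.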
# [15] = A CellTox Green Cytotoxicity Assay to monitor cytotoxicity in HEK293 cells - 40 hour (AID 1224871); note: nearly all actives have a fitted effect of over 45% in size
# How it was run: as §2
# [16] = qHTS RealTime-Glo MT Cell Viability Assay in HEK293 cells - 16 hour (AID 1224872)
# How it was run: as §1
# [17] = qHTS RealTime-Glo MT Cell Viability Assay in HepG2 cells - 8 hour (AID 1224873); note: nearly all actives have a fitted effect of over 55% in size
# How it was run: as §3
# [18] = qHTS RealTime-Glo MT Cell Viability Assay in HEK293 cells - 40 hour (AID 1224874); conditions: RealTime-Glo luminescence; max response: stronger effect = lower value; note: nearly all actives have a fitted effect of over 50% in size
# How it was run: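 600 cells/well were plated with the nonlytic NanoLuc/prosubstrate reagent, pre-incubated 5 h, then given 23 nL of compound in DMSO. Incubation at 37 C for 40 h, with luminescence from viable-cell-reduced substrate read repeatedly from 0 h.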
# [19] = qHTS assay to identify small molecule agonists of the hypoxia (HIF-1) signaling pathway (AID 1224846; active = well fitted activation curve with a large enough effect in the signal ratio in the repeat runs, not every such curve was filed as active; the % refers to the signal ratio)
# How it was run: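 HRE-bla ME-180 beta-lactamase reporter cells in medium with 0.5% dialyzed FBS, pre-incubated 5 h then exposed to compounds 17 h at 37C, 5% CO2; reporter induction read with CCF4-AM FRET substrate.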
# [20] = target: Nuclear receptor subfamily 1 group I member 3 (Homo sapiens) (UniProt Q14994); experiment: qHTS assay to identify small molecule agonists of the constitutive androstane receptor (CAR) signaling pathway (AID 1224839); note: nearly all actives have a fitted effect of over 15% in size
# How it was run: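 Using human hepatoma HepG2 cells engineered with hCAR and a CYP2B6-2.2kb reporter, 15-concentration compound series were incubated 24 h alongside PK11195 at 0.75 uM final, with luminescence quantified afterwards.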
smiles,measurement,setting,value
COP(=O)(OC)C(O)C(Cl)(Cl)Cl (configuration not stated),Potency,[1],inactive
same,Potency,[2],inactive
same,Potency,[3],inactive
same,Potency,[4],inactive
same,Potency,[5],inactive
same,Potency,[6],inactive
same,Potency,[7],inactive
same,Potency,[8],inactive
same,Potency,[9],inactive
same,"activity change, positive = activation",[10]; at 42.5 µM (top of the series),0.23% (inactive)
same,"activity change, positive = activation",[10]; at 92.4 µM (top of the series),-17% (inactive) and -12.3% (inactive)
same,Potency,[11],inactive
same,Potency,[12],inactive
same,Potency,[13],inactive
same,Potency,[14],inactive
same,Potency,[15],inactive
same,Potency,[16],inactive
same,Potency,[17],inactive
same,max response,[18],-4.55% (inactive) and 3.86% (inactive)
O=C(O)CCl,Potency,[1],inactive
same,Potency,[3],inactive
same,Potency,[4],inactive
same,Potency,[5],inactive
same,Potency,[6],inactive
same,Potency,[7],inactive
same,outcome,[19],inactive
same,Potency,[8],inactive
same,Potency,[9],inactive
same,"activity change, positive = activation",[10]; at 92.4 µM (top of the series),5.04% (inactive) and -0.191% (inactive) and -5.49% (inactive)
same,Potency,[11],inactive
same,Potency,[12],inactive
same,Potency,[13],inactive
same,Potency,[14],inactive
same,Potency,[15],inactive
same,Potency,[16],inactive
same,Potency,[17],inactive
same,max response,[18],1.08% (inactive) and -1.37% (inactive)
CCCC[N+]1(C)CCCCC1,Potency,[1],inactive
same,Potency,[3],inactive
same,Potency,[5],inactive
same,Potency,[6],inactive
same,Potency,[7],inactive
same,outcome,[19],inactive
same,Potency,[8],inactive
same,Potency,[11],inactive and 48.8 µM (active)
same,Potency,[12],inactive
same,Potency,[13],inactive
same,Potency,[14],inactive and 30.8 µM (active)
same,Potency,[15],inactive
same,Potency,[16],inactive
same,Potency,[17],inactive
same,max response,[18],-0.0247% (inactive) [middle of 5 runs]
O=C(O)C(Cl)(Cl)Cl,Potency,[1],inactive
same,Potency,[2],inactive
same,Potency,[20],inactive
same,Potency,[3],inactive
same,Potency,[5],inactive
same,Potency,[6],inactive
same,Potency,[7],inactive
same,outcome,[19],inactive
same,Potency,[8],inactive
same,Potency,[11],inactive
same,Potency,[12],inactive
same,Potency,[13],inactive
same,Potency,[14],inactive
same,Potency,[15],inactive
same,Potency,[16],inactive
same,Potency,[17],inactive
same,max response,[18],1.76% (inactive) and 3.09% (inactive)
O=C(O)c1nc(Cl)ccc1Cl,Potency,[1],inactive
same,Potency,[3],inactive
same,Potency,[5],inactive
same,Potency,[6],inactive
same,Potency,[7],inactive
same,outcome,[19],inactive
same,Potency,[8],inactive
same,Potency,[11],inactive
same,Potency,[12],inactive
same,Potency,[13],inactive
same,Potency,[14],inactive
same,Potency,[15],inactive
same,Potency,[16],inactive
same,Potency,[17],inactive
same,max response,[18],3.62% (inactive) and 10.3% (inactive) and 7.66% (inactive)
Cc1cc(Cl)ccc1OCC(=O)O,Potency,[1],inactive
same,Potency,[2],inactive
same,Potency,[20],inactive
same,Potency,[3],inactive
same,Potency,[5],inactive
same,Potency,[6],inactive
same,Potency,[7],inactive
same,outcome,[19],inactive
same,Potency,[8],inactive
same,Potency,[11],inactive
same,Potency,[12],inactive
same,Potency,[13],inactive
same,Potency,[14],inactive
same,Potency,[15],inactive
same,Potency,[16],inactive
same,Potency,[17],inactive
same,max response,[18],23.3% (inactive) and 12.2% (inactive) and 10.9% (inactive)
O=[N+]([O-])c1ccccc1O,Potency,[1],inactive
same,Potency,[2],inactive
same,Potency,[20],inactive
same,Potency,[3],inactive
same,Potency,[4],inactive
same,Potency,[6],inactive
same,Potency,[7],inactive
same,outcome,[19],inactive
same,Potency,[8],inactive
same,Potency,[9],inactive
same,"activity change, positive = activation",[10]; at 92.4 µM (top of the series),2.74% (inactive) and 26.9% (inactive) and 8.3% (inactive)
same,Potency,[11],inactive
same,Potency,[12],inactive
same,Potency,[13],inactive
same,Potency,[14],inactive
same,Potency,[15],inactive
same,Potency,[16],inactive
same,Potency,[17],inactive
same,max response,[18],3.7% (inactive) and -2.87% (inactive) and 7.99% (inactive)
COc1ccc(N)cc1,Potency,[1],inactive
same,Potency,[3],inactive
same,Potency,[5],inactive
same,Potency,[6],inactive
same,Potency,[7],99.1 µM (active) and 89.8 µM (active)
same,outcome,[19],inactive
same,Potency,[8],inactive
same,Potency,[11],inactive
same,Potency,[12],inactive
same,Potency,[13],inactive
same,Potency,[14],inactive
same,Potency,[15],inactive
same,Potency,[16],inactive
same,Potency,[17],inactive
same,max response,[18],-4.85% (inactive) [middle of 4 runs]
COc1ccccc1N,Potency,[1],inactive
same,Potency,[3],inactive
same,Potency,[4],inactive
same,Potency,[6],inactive
same,Potency,[7],inactive
same,outcome,[19],inactive
same,Potency,[8],inactive
same,Potency,[9],inactive
same,"activity change, positive = activation",[10]; at 92.4 µM (top of the series),8.48% (inactive) and 0.539% (inactive) and 1.9% (inactive)
same,Potency,[11],inactive
same,Potency,[12],inactive
same,Potency,[13],inactive
same,Potency,[14],inactive
same,Potency,[15],inactive
same,Potency,[16],inactive
same,Potency,[17],inactive
same,max response,[18],3.5% (inactive) [middle of 4 runs]
